# Measurements as given in PubChem BioAssay (NCATS).
# The source made the active and inactive calls. The rule behind the calls is not given here.
# Assay: qHTS assay for small molecule activators of the human pregnane X receptor (PXR) signaling pathway (AID 720659)
# Settings: DPX-2 HepG2 CYP3A4-luciferase, 24 h; series mostly up to 92.3 µM
compound,measurement,value
O=C(O)CCCc1c[nH]c2ccccc12,outcome,inactive
